Measured values as given in PubChem BioAssay.
The source made the active and inactive calls.

Legend:
[1] = small-molecule microarray binders of probe aLefty2, primary screen, biochemical, biotinylated probe, 635/667 nm fluorescence (AID 1094); settings: higher = more signal;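 further: score merges spot fluorescence near 667 nm with spot signal-to-noise ratio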
[2] = system: Noggin (protein binding on small-molecule microarray); test: Noggin binders on small-molecule microarray, primary screen, biochemical, 635/667 nm fluorescence (AID 1095); settings: 635 nm fluorescence, higher = more signal;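 further: score merges 667 nm feature fluorescence with signal to noise over triplicate slides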
[3] = molecular target: Neurogenic locus notch homolog protein 3 (Homo sapiens) (UniProt Q9UM47); test: NOTCH3 binders on small-molecule microarray, primary screen, biochemical, 635/667 nm fluorescence (AID 1096); settings: NOTCH3 binding, 635 nm fluorescence, higher = more signal
Chain of Neurogenic locus notch homolog protein 3 (Homo sapiens) (Q9UM47 whole entry, looked up): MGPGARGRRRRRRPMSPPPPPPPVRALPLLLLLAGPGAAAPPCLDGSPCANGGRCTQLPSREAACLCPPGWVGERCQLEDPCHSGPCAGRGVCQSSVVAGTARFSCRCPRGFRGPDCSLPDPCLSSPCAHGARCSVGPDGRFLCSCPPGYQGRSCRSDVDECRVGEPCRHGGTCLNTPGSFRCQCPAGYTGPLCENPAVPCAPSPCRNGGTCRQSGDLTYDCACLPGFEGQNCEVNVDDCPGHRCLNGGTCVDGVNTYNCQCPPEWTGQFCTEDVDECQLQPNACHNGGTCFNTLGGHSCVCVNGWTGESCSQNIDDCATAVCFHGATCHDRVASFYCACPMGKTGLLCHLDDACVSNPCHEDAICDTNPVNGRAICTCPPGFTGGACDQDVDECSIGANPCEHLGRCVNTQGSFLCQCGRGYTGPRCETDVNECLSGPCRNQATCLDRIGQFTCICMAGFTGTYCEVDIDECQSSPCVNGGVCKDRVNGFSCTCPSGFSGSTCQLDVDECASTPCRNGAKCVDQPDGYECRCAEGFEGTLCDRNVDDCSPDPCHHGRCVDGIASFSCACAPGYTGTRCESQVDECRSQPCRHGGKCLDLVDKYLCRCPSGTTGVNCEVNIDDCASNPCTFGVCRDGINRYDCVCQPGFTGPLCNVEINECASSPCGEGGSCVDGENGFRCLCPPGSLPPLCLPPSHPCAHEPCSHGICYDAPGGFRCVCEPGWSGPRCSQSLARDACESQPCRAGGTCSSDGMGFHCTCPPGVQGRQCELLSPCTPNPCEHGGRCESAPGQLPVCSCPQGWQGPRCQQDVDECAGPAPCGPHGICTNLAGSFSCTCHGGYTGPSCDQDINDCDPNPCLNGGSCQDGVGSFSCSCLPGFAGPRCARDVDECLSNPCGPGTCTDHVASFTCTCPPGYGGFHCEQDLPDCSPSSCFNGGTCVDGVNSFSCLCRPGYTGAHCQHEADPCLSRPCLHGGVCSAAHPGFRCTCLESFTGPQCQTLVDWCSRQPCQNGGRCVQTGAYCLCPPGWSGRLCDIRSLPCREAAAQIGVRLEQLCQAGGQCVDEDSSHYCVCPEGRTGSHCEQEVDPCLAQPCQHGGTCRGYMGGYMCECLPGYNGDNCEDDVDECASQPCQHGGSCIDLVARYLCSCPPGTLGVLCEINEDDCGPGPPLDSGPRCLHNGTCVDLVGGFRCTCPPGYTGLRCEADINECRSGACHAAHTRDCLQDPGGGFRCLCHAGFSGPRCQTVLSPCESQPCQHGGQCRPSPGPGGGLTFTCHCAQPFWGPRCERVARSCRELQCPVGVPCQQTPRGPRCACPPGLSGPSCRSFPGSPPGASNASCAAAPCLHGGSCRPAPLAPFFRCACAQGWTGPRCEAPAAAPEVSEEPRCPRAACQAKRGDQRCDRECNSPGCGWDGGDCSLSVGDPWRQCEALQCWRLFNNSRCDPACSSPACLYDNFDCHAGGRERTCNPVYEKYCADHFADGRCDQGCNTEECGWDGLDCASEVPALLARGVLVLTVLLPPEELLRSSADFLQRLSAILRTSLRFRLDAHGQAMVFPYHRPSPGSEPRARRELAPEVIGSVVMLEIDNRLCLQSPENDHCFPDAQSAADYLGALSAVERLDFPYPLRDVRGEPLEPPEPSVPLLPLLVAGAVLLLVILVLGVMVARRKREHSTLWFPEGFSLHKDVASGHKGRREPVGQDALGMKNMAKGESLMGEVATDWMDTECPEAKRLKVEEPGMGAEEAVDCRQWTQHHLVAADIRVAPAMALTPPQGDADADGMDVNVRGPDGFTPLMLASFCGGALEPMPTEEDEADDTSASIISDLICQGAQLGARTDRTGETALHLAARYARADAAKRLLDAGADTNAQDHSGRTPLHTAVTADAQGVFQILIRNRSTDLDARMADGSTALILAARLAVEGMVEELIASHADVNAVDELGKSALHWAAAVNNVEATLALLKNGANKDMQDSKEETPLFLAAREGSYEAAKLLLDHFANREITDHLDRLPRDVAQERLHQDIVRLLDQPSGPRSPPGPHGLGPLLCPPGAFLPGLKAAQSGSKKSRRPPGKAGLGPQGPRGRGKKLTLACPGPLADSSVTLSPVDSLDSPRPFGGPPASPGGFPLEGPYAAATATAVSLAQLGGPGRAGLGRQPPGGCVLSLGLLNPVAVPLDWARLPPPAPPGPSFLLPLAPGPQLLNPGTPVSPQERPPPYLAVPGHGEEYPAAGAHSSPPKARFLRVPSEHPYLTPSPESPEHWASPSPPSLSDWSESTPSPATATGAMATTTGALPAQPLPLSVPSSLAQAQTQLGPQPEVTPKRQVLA

[4] = small-molecule microarray binders of probe aEGFR, primary screen, biochemical, biotinylated probe, 635/667 nm fluorescence (AID 1097); settings: higher = more signal;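 further: probe is a biotinylated anti-EGFR antibody binding compounds printed on slides; score combines fluorescence near 667 nm and signal to noise of each spot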
[5] = system: Plasmodium falciparum Sir2 (PF13_0152, Sir2A); test: pfSir2 binders on small-molecule microarrays, primary screen, biochemical, small-molecule microarray, 635 nm fluorescence (AID 1098); settings: small-molecule microarray binding, fluorescence 635 nm; higher = more signal;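 further: score merges spot fluorescence intensity with its signal-to-noise ratio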
[6] = small-molecule microarray binders of probe aDKK1, primary screen, biochemical, biotinylated probe, 635/667 nm fluorescence (AID 1099); settings: higher = more signal;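 further: score merges 667nm spot fluorescence with signal to noise across triplicate slides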
[7] = small-molecule microarray binders of probe aCHRDL2, primary screen, biochemical, biotinylated probe, 635/667 nm fluorescence (AID 1100); settings: higher = more signal
[8] = splicing luciferase reporter signal modulators, primary screen, spliceosome inhibition project, cell-based, HEK293, splice +/- reporter (AID 1101); settings: luminescence, 24 h, higher = more signal, called active from +8 up or from −8 down;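 further: HEK293 cells carrying a splicing-competent luciferase reporter gene; test concentration not given here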
[9] = molecular target: Fibroblast growth factor 10 (Homo sapiens) (UniProt O15520); test: FGF10 binders on small-molecule microarrays, primary screen, biochemical, small-molecule microarray, 635 nm fluorescence (AID 1102); settings: FGF10 binding, fluorescence 635 nm, higher = more signal
Chain of Fibroblast growth factor 10 (Homo sapiens) (O15520 whole entry, looked up): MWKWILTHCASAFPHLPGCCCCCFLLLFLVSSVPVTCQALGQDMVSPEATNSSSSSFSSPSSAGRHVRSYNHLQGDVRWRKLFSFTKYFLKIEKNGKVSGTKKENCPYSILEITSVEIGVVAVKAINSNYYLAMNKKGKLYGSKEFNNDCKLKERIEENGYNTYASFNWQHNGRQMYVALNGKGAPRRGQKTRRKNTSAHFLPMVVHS

[10] = system: glycogen synthase kinase-3 (GSK3A per assay name; protocol says GSK3B); test: GSK3 binders on small-molecule microarrays, primary screen, biochemical, small-molecule microarray, 635 nm fluorescence, GSK3A (AID 1103); settings: small-molecule microarray binding, fluorescence 635 nm; higher = more signal; further: the record names both GSK3A and GSK3B
[11] = molecular target: Epidermal growth factor receptor (Homo sapiens) (UniProt P00533); test: EGFR binders on small-molecule microarrays, primary screen, biochemical, small-molecule microarray, 635 nm fluorescence (AID 1104); settings: EGFR binding, higher = more signal;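 further: score merges 667 nm emission intensity with spot signal to noise over triplicate slides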
Chain of Epidermal growth factor receptor (Homo sapiens) (P00533 whole entry, looked up): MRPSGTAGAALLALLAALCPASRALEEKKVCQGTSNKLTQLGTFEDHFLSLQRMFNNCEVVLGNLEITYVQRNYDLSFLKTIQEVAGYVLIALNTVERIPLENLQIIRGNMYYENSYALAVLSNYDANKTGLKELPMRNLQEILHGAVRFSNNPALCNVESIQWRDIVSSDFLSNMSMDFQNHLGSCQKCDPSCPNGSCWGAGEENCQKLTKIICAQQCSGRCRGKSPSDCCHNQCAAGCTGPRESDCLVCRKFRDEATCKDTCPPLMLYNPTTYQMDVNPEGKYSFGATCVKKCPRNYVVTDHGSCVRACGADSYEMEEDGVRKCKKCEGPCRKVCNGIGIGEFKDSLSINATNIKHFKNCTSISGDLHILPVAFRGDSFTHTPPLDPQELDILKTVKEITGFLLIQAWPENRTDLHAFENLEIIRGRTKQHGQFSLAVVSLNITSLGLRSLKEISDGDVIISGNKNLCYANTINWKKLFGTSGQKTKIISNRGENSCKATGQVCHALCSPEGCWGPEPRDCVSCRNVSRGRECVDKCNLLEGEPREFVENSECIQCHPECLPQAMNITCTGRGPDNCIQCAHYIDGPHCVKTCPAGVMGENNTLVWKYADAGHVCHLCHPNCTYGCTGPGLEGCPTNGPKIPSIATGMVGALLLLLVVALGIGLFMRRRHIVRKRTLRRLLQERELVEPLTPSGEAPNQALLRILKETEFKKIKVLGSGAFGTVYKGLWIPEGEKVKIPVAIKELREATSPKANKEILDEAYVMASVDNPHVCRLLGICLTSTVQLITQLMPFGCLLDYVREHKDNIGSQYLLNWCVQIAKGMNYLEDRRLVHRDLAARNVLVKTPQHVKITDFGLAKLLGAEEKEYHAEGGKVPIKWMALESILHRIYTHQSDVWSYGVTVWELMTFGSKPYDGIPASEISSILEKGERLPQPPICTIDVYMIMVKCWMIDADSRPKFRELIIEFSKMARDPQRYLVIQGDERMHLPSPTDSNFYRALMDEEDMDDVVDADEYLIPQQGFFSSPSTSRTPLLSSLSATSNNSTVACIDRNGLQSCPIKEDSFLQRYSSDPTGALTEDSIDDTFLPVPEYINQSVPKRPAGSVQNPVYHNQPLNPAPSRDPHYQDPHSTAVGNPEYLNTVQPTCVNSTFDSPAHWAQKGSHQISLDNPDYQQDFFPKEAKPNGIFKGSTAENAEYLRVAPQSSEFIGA

[12] = molecular target: Follistatin-related protein 3 (Homo sapiens) (UniProt O95633); test: FSTL3 binders on small-molecule microarrays, primary screen, biochemical, small-molecule microarray, 635 nm fluorescence (AID 1105); settings: FSTL3 binding, higher = more signal;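 further: score merges emission near 667 nm and signal to noise per printed spot across three slides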
Chain of Follistatin-related protein 3 (Homo sapiens) (O95633 whole entry, looked up): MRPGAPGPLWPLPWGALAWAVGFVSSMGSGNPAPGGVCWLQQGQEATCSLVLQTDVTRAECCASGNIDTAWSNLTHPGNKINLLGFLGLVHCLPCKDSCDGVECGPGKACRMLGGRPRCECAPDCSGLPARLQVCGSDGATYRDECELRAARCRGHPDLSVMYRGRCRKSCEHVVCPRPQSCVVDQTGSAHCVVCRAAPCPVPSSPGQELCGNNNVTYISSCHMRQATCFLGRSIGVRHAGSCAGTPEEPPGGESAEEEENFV

[13] = molecular target: Dickkopf-related protein 1 (Homo sapiens) (UniProt O94907); test: DKK1 binders on small-molecule microarrays, primary screen, biochemical, small-molecule microarray, 635 nm fluorescence scan (AID 1106); settings: DKK1 binding, higher = more signal;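 further: score merges emission near 667 nm with signal to noise over three replicate slides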
Chain of Dickkopf-related protein 1 (Homo sapiens) (O94907 whole entry, looked up): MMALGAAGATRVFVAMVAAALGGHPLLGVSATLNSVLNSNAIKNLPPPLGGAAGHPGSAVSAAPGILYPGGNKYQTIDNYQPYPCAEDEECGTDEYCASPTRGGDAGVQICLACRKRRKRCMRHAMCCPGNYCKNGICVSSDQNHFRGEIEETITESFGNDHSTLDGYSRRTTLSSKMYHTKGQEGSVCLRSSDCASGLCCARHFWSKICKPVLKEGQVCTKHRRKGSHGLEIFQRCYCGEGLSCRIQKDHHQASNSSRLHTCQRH

[14] = system: Inhibin beta A chain (activin A); test: INHBA (activin A) binders on microarrays, primary screen, biochemical, small-molecule microarray, 635 nm fluorescence scan (AID 1107); settings: small-molecule microarray binding, higher = more signal;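 further: mouse activin A protein probed at 4.33 µg/mL on printed slides; score merges bound-protein fluorescence near 667 nm with spot signal-to-noise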
[15] = system: Human papillomavirus type 1a protein E7 (residues 44-93); test: HPV1a E7 fragment binders on microarrays, primary screen, biochemical, small-molecule microarray, residues 44-93, 635 nm fluorescence (AID 1108); settings: small-molecule microarray binding, fluorescence 635 nm; higher = more signal;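 further: E7 fragment applied at 1 µg/mL in TBST for 1 h at 4 C; score combines spot fluorescence with its signal to noise ratio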
[16] = modulators of HCV replicon luciferase signal, primary screen, HCV replication inhibitor project, Huh7 cells, luciferase reporter (AID 1109); settings: 48 h, higher = more signal;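 further: huh7 hepatoma cells harbouring a luciferase neomycin HCV replicon reporter; luciferase luminescence as measure of HCV replicon replication; test concentration not given here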
[17] = molecular target: Left-right determination factor 2 (Homo sapiens) (UniProt O00292); test: LEFTY2 binders on small-molecule microarrays, primary screen, biochemical, small-molecule microarray, 635 nm fluorescence scan (AID 1110); settings: LEFTY2 binding, higher = more signal
Chain of Left-right determination factor 2 (Homo sapiens) (O00292 whole entry, looked up): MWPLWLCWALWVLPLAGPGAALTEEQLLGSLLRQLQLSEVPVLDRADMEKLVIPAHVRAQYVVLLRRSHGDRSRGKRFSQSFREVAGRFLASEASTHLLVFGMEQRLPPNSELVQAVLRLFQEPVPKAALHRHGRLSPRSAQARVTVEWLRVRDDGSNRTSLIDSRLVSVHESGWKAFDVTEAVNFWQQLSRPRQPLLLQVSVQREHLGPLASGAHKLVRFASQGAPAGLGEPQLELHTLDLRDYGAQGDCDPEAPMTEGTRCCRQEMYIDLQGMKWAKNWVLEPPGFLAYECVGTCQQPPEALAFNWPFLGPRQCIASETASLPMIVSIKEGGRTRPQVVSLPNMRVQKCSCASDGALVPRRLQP

[18] = molecular target: Calmodulin-1 (Homo sapiens) (UniProt P0DP23); test: CALM1 binders on microarrays, EGTA buffer, profiling panel, biochemical, small-molecule microarray, Cy5-labelled CALM1 (AID 1111); settings: Cy5-CALM1 binding fluorescence, higher = more signal;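 further: labelled calmodulin applied in Tris saline Tween buffer holding calcium plus EGTA and DTT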
[19] = molecular target: Calmodulin-1 (Homo sapiens) (UniProt P0DP23); test: calcium-bound CALM1 binders on microarrays, profiling panel, artefact control for SMM control-protein annotation, biochemical, small-molecule microarray, Cy5-labelled CALM1, plus calcium (AID 1112); settings: Cy5-CALM1 binding fluorescence, higher = more signal;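 further: score merges spot fluorescence with signal to noise from triplicate slides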
[20] = small-molecule microarray binders of probe aWnt5a, primary screen, biochemical, biotinylated probe, 635/667 nm fluorescence (AID 1113); settings: higher = more signal;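 further: score merges 667 nm fluorescence intensity with signal-to-noise per printed feature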

Row | Structure (SMILES) | composite z-score [1] | composite z-score [2] | composite z-score [3] | composite z-score [4] | composite z-score [5] | composite z-score [6] | composite z-score [7] | z-score [8] | composite z-score [9] | composite z-score [10] | composite z-score [11] | composite z-score [12] | composite z-score [13] | composite z-score [14] | composite z-score [15] | z-score [16] | composite z-score [17] | composite z-score [18] | composite z-score [19] | composite z-score [20]
1 | CCOC(=O)C[C@H]1[C@H](OC(=O)c2ccc(-c3ccccc3)cc2)[C@@H](NC(=O)c2ccccc2)c2cc(OCCCO)ccc2N1C(=O)c1ccccc1 | 0.0921 | -0.0461 | 0.526 | -0.019 | 0.204 | 0.462 | 0.47 | -2.01 (inactive) | 0.767 | 0.66 | -0.0664 | 0.235 | -0.188 | -0.649 | 1.11 | -1.58 | 0.394 | 2.04 | 1.2 | -0.0718
2 | COC(=O)[C@@]1(CCC(=O)OC(C)(C)C)COC(c2ccc(OCCCO)cc2)=N1 | 0.0399 | -1.99 | -1.84 | -0.36 | -1.07 | 0.623 | 1.18 | -0.493 (inactive) | -1.2 | -1.19 | -1.82 | -2.47 | -2.17 | -0.0726 | -1.42 | 0.136 | -1.57 | -0.683 | 0.674 | -0.197
3 | CCOC(=O)C[C@H]1[C@H](OC(=O)c2cc3ccccc3oc2=O)[C@@H](NC(=O)c2ccccc2)c2cc(OCCCO)ccc2N1C(=O)Cc1ccc(OC)cc1 | -0.0069 | 0.908 | 0.665 | -0.113 | 0.575 | 0.33 | -0.194 | -1.78 (inactive) | 0.905 | 0.714 | 0.433 | 0.909 | 0.511 | 0.506 | 0.378 | -0.824 | 0.357 | 0.163 | -0.422 | -0.182
4 | COc1ccc([Si](C)(C)[C@H]2[C@H](CC(=O)N(CCO)Cc3ccccc3)O[C@@]3(C(=O)N(Cc4ccc(N5CCC5=O)cc4)c4ccccc43)[C@@H]2C)cc1 | -0.166 | -0.156 | -0.813 | -0.302 | 0.811 | 0.0433 | 0.4 | -0.439 (inactive) | -0.802 | -0.39 | -0.443 | -0.155 | 0.183 | 0.577 | -0.403 | -3.87 | 0.271 | 0.0311 | 0.705 | -0.187
5 | CC(C)C[C@@H]1NC(=O)[C@@H]2C[C@H](C(=O)NCCCCCNC(=O)CS)[C@H](c3cccc(OCCO)c3)N2C1=O | -0.0153 | 1.44 | 1.06 | 0.133 | 1.68 | 0.588 | 0.619 | -1.15 (inactive) | 0.654 | 1.32 | 0.717 | 0.921 | 0.741 | 0.947 | 0.64 | 0.568 | 0.581 | 0.942 | 0.0355 | -0.0236
6 | COC(=O)C(CC#Cc1ccc2c(c1)[C@]1(C(=O)N2)[C@H](C(N)=O)[C@H]2C(=O)O[C@H](c3ccccc3)[C@H](c3ccccc3)N2[C@@H]1c1ccc(O)cc1)C(=O)OC | -0.117 | -1.1 | -1.23 | -0.442 | 1.12 | -0.608 | -0.0947 | 0.0733 (inactive) | -0.519 | -1.15 | -1.1 | -1.28 | -0.591 | -1.15 | -1.74 | -0.152 | -1.19 | -0.351 | 0.221 | -0.359
7 | C=CCN1C(=O)[C@@]2(O[C@@H](CCO)[C@H]([Si](C)(C)c3ccc(OC)cc3)[C@H]2C)c2cc(N(C=O)c3ccccc3)ccc21 | 0.0183 | 0.366 | 0.259 | -0.0304 | 0.592 | 0.235 | 0.453 | -3.43 (inactive) | 0.341 | -0.0443 | -0.131 | 0.131 | 0.0733 | 1.01 | 0.192 | -5.12 | 0.0105 | 0.905 | 1.06 | -0.0643
8 | C=C(/C(=C/C[C@H](OC(C)=O)c1cccc(OCCO)c1)c1cc(C(=O)OC)ccc1OC)C(C)C | -0.189 | -0.0168 | -0.609 | -0.191 | 0.86 | -0.0559 | 0.132 | -0.846 (inactive) | 0.306 | -0.116 | -0.805 | -0.948 | -0.316 | 0.576 | -0.0954 | -0.556 | -0.516 | -1 | -0.551 | -0.124
9 | COC(=O)C1=CC(c2ccc(CO)cc2)=CC(C2CC2)N(C)C=C1C(=O)OC (stereo not given) | -0.141 | -0.946 | -0.464 | -0.154 | 1.97 | 0.341 | 0.542 | -1.93 (inactive) | 0.17 | -0.373 | -0.125 | -0.172 | 0.466 | 0.606 | -0.139 | -0.748 | -0.246 | 1.52 | 0.454 | -0.0179
10 | C=C1C=C(Br)C2(OCCCO2)[C@H]2OC12 (stereo not given in full) | -0.116 | 0.104 | 0.0347 | -0.076 | 0.313 | -0.118 | -0.533 | -0.0861 (inactive) | 0.125 | 0.259 | 0.442 | 0.322 | 0.536 | 0.831 | -0.524 | 1.38 | 0.333 | -0.367 | -0.755 | -0.176
